4 compounds from PubChem BioAssay (EPA / NIEHS) can be followed below.

Records with an inconclusive call do not appear. The source made the active and inactive calls. The calls were made as follows, unless noted: active = hit-call score of the fitted dose curve at least 0.9, where 1 is the maximum; inactive = score below 0.9.

Assay [1] in a line: Tanguay_ZF_120hpf_MUSC: Oregon State University Tanguay Lab 120 Hour Post-fertilization zebrafish Assay for Muscle Malformation (AID 2284401). The method, boiled down: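 Scored as a binary brightfield endpoint at 120 hpf, fitted versus DMSO. Single dechorionated wild-type (Tropical 5D) zebrafish embryos per well, statically exposed at 28C from 6 hpf onward with final DMSO 0.64%.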

Assay [2] is described as follows: CCTE_Shafer_MEA_dev_firing_rate_mean: CCTE's Neural Network Formation Assay for Mean Firing Rate, Shafer Lab (AID 2284031). The method, boiled down:
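Extracellular spike frequency, AUC over DIV 5–12 recordings, in rat cortical neuron MEA cultures dosed from plating; loss direction vs DMSO.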

Assay [3] is described as follows: CCTE_Shafer_MEA_dev_per_burst_spike_percent: CCTE's Neural Network Formation Assay for Percent of Spikes in a Burst, Shafer Lab (AID 2284032). The method, boiled down:
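Value is trapezoidal AUC over recordings on days 5, 7, 9 and 12 of the well-mean fraction of spikes falling in single-electrode bursts; rat cortical cultures exposed continuously from plating, treatment renewed DIV 5 and 9, fitted downward against DMSO.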

Assay [4] can be described thus: CCTE_Shafer_MEA_dev_active_electrodes_number: CCTE's Neural Network Formation Assay for Number of Active Electrodes, Shafer Lab (AID 2284040; active = hit-call score of the fitted dose curve at least 0.9, where 1 is the maximum). The method, boiled down: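 Developing rat cortical networks on MEAs, exposed DIV 0–12. Value is the AUC of active-electrode counts (≥5 spikes/min) from days 5, 7, 9, 12, relative to DMSO.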
Assay [5] in a line: CCTE_Shafer_MEA_dev_burst_rate: CCTE's Neural Network Formation Assay for Burst Rate, Shafer Lab (AID 2284042). The method, boiled down:
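Cells plated, treated day 0; recorded DIV 5, 7, 9, 12; fed and re-treated DIV 5, 9. Endpoint: bursts per recording time, active-electrode well mean, trapezoidal AUC, fitted in decreasing direction against DMSO baseline.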

Assay [6] can be described thus: CCTE_Shafer_MEA_dev_per_burst_interspike_interval: CCTE's Neural Network Formation Assay for Burst Interspike Interval, Shafer Lab (AID 2284044). The method, boiled down:
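Primary rat cortical neurons on 48-well MEA plates, exposed from day 0 through day 12, treatment renewed at DIV 5 and 9. Within-burst interspike interval recorded days 5, 7, 9, 12, well-averaged, summarised as AUC; negative fit versus DMSO.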

The nature of assay [7]: CCTE_Shafer_MEA_dev_burst_duration_mean: CCTE's Neural Network Formation Assay for Mean Burst Duration, Shafer Lab (AID 2284045). The method, boiled down:
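Network-formation assay in primary rat cortical neurons; treatment spans twelve days of development. Mean burst duration per well is integrated by trapezoidal AUC and fitted in the loss-of-signal direction against DMSO baseline.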

A short description of assay [8]: CCTE_Shafer_MEA_dev_interburst_interval_mean: CCTE's Neural Network Formation Assay for Mean Interburst Interval, Shafer Lab (AID 2284046).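 Also: curve fitted for decrease in interburst interval relative to DMSO.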 The method in brief: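 Developing rat cortical networks on 48-well MEAs receive compound from the day of plating. Burst intervals from each active electrode are averaged per well, and AUC over the recording days is fitted in the negative direction against DMSO.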

Assay [9] can be described thus: CCTE_Shafer_MEA_dev_inter_network_spike_interval_mean: CCTE's Neural Network Formation Assay for Mean Inter-network Spike Interval, Shafer Lab (AID 2284047). The method, boiled down:
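Rat cortical cultures, 1.5 x 10^5 cells/well on 48-well MEA plates; continuous exposure days 0–12, medium and compound refreshed DIV 5, 9. Mean time between consecutive network-spike peaks; AUC across DIV 5/7/9/12; DMSO baseline, negative fitting direction.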

Assay [10] can be described thus: CCTE_Shafer_MEA_dev_network_spike_number: CCTE's Neural Network Formation Assay for Number of Network Spikes, Shafer Lab (AID 2284048).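 Also: synchronized bursts across electrodes counted on days 5 7 9 12 and integrated as AUC.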 The method in brief:
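Extracellular recordings from 16-electrode wells track network formation in rat cortical cultures under continuous treatment from plating. The endpoint is network spike number, expressed as AUC across DIV 5–12 relative to DMSO vehicle.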

Assay [11] is described as follows: CCTE_Shafer_MEA_dev_spike_duration_mean: CCTE's Neural Network Formation Assay for Mean Spike Duration, Shafer Lab (AID 2284051). The method in brief: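 Readout is the average length of network spikes, clustered firing across electrodes, summed over DIV 5, 7, 9 and 12 as area under the curve. Neurons from rat cortex developed networks on MEA plates under continuous 12-day exposure.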

Assay [12] can be described thus: CCTE_Shafer_MEA_dev_network_spike_duration_std: CCTE's Neural Network Formation Assay for Standard Deviation of Network Spike Duration, Shafer Lab (AID 2284052).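 Also: hits are decreases in network spike duration SD versus DMSO vehicle.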 The method, boiled down:
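Read-out is the trapezoidal area-under-the-curve across recordings made on days 5, 7, 9 and 12, fitted in the negative direction against DMSO baseline. Neurons were primary rat cortical cells treated from day 0, with treatment renewed at each feed.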

The nature of assay [13]: CCTE_Shafer_MEA_dev_per_network_spike_spike_number_mean: CCTE's Neural Network Formation Assay for Mean Number of Spikes in a Network Spike, Shafer Lab (AID 2284053). The method, boiled down:
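Continuous twelve-day exposure of developing rat cortical networks grown over 16 microelectrodes per well; spontaneous firing is captured at four time points, and the per-network-spike spike number is integrated over development by trapezoidal AUC.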

Assay [14] is described as follows: CCTE_Shafer_MEA_dev_per_network_spike_spike_percent: CCTE's Neural Network Formation Assay for Percent of Spikes in a Network Spike, Shafer Lab (AID 2284054). The method, boiled down:
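Developing networks of rat cortical neurons are dosed at day 0 and recorded extracellularly four times up to day 12. The endpoint is the area under the curve of percent spikes in network spikes, fitted in the negative direction relative to DMSO.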

Assay [15] in a line: CCTE_Shafer_MEA_dev_mutual_information_norm: CCTE's Neural Network Formation Assay for Mutual Information Normalization, Shafer Lab (AID 2284091). The method, boiled down:
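Exposure of primary rat cortical neurons began at plating and ran to DIV 12, with full media and treatment renewal after DIV 5 and 9 recordings. Mutual information AUC (DIV 5–12) was analysed for loss versus DMSO.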

Assay [16] is described as follows: CCTE_Shafer_MEA_dev_correlation_coefficient_mean: CCTE's Neural Network Formation Assay for Mean Correlation Coefficient, Shafer Lab (AID 2284093). The method, boiled down:
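Read-out: well-mean correlation coefficient of spike trains between electrode pairs, collapsed over four recording days as trapezoidal area-under-the-curve. Developing rat cortical neuron networks grown on MEAs received test chemical continuously from plating.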

The nature of assay [17]: CCTE_Mundy_HCI_Cortical_Synap_Neur_Matur_NeuriteSpotCountPerNeuriteLength: CCTE's Synaptogenesis and Neurite Maturation Assay in rat cortical cells for Neurite Spot Count per Neurite Length, Mundy Lab (AID 2284210). The method, boiled down: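 Neurite-associated synapse density (synaptophysin puncta per unit neurite length) is measured by fluorescence high-content imaging in rat cortical cultures treated from DIV 7 and fixed at DIV 12, with DMSO as negative control.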

Assay [18] is described as follows: CCTE_Mundy_HCI_Cortical_NOG_NeuriteCount: CCTE's Neurite Outgrowth Assay in rat cortical cells for Neurite Count, Mundy Lab (AID 2284212).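 Also: cells fixed about two days after chemical exposure began.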 The method in brief:
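Rat cortical primary cells; compound added 2 h post-plating, 1/10 dilution of working solution. Anti-betaIII-tubulin/AF488 ICC; ArrayScan neurite count vs DMSO.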

Assay [19] is described as follows: CCTE_Mundy_HCI_Cortical_NOG_NeuriteLength: CCTE's Neurite Outgrowth Assay in rat cortical cells for Neurite Length, Mundy Lab (AID 2284213). The method, boiled down: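 First, rat primary cortical cells were plated and, 2 h later, given test chemical as a 1/10 dilution. Finally, βIII-tubulin immunostaining enabled automated imaging of neurite length.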
A short description of assay [20]: CCTE_Mundy_HCI_Cortical_Synap_Neur_Matur_NeuriteSpotCountPerNeuron: CCTE's Synaptogenesis and Neurite Maturation Assay in rat cortical cells for Neurite Spot Count per Neuron Count, Mundy Lab (AID 2284215). The method, boiled down:
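Rat primary cortical cultures given AraC at DIV 5, dosed from DIV 7 to DIV 12 with media change. Fixed, stained for MAP2, synaptophysin and Hoechst; neurite-associated synaptophysin puncta per neuron quantified by high-content imaging versus DMSO.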

Assay [21] can be described thus: CCTE_Mundy_HCI_Cortical_Synap_Neur_Matur_SynapseCount: CCTE's Synaptogenesis and Neurite Maturation Assay in rat cortical cells for Synapse Count, Mundy Lab (AID 2284218). The method, boiled down:
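Endpoint: synapses/neuron by HCI (synaptophysin puncta on MAP2-labelled neurites, Hoechst nuclei). Rat primary cortical cells, AraC DIV 5, dosed DIV 7, fixed DIV 12; DMSO negative control.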

Assay [22] is described as follows: CCTE_Mundy_HCI_hN2_NOG_NeuronCount: CCTE's Neurite Outgrowth Assay in human hN2 cells for Neuron Count, Mundy Lab (AID 2284221; active = hit-call score of the fitted dose curve at least 0.9, where 1 is the maximum). The method, boiled down: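 Read-out is the number of betaIII-tubulin-positive neurons imaged by automated high-content analysis, with DMSO as negative control.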
Assay [23] can be described thus: CCTE_Mundy_HCI_Cortical_Synap_Neur_Matur_NeuriteCount: CCTE's Synaptogenesis and Neurite Maturation Assay in rat cortical cells for Neurite Count, Mundy Lab (AID 2284222). The method in brief:
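Chemical exposure runs DIV 7–12 in rat cortical cultures, glia suppressed by AraC at DIV 5; measurement is at DIV 12. Imaging-derived neurite counts are fitted against DMSO baseline.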

The nature of assay [24]: CCTE_Mundy_HCI_Cortical_Synap_Neur_Matur_CellBodySpotCount: CCTE's Synaptogenesis and Neurite Maturation Assay in rat cortical cells for Cell Body Spot Count, Mundy Lab (AID 2284223). The method, boiled down:
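Primary rat cortical cultures, AraC added at DIV 5; dosed DIV 7 through DIV 12 […]. Fixed, stained for MAP2 and synaptophysin with Hoechst; cell body-associated synaptophysin puncta per neuron counted by high-content imaging, loss vs DMSO.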

Assay [25] can be described thus: CCTE_Mundy_HCI_hNP1_Casp3_7: CCTE's Caspase-Glo 3/7 Assay in human neuroprogenitor cells for Apoptosis, Mundy Lab (AID 2284240). The method in brief:
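Neuroepithelial-lineage stem cells from WA09 embryonic cells were treated with chemicals after 40–44 h of culture. Twenty-four hours later, caspase-3/7 activation was detected luminescently after a 30 min room-temperature reagent step, with DMSO as baseline.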

Assay [26] is described as follows: CCTE_Mundy_HCI_hNP1_CellTiter: CCTE's Cell Titer-Glo 2 Assay in human neuroprogenitor cells for Viability, Mundy Lab (AID 2284241; active = hit-call score of the fitted dose curve at least 0.9, where 1 is the maximum). The method, boiled down: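 Measures ATP content in human neural progenitors derived from WA09 embryonic cells. Read-out at 26.5 hours after dosing, with DMSO serving as the negative control and baseline.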
Assay [27] can be described thus: CCTE_Mundy_HCI_Cortical_Synap_Neur_Matur_NeuronCount: CCTE's Synaptogenesis and Neurite Maturation Assay in rat cortical cells for Neuron Count, Mundy Lab (AID 2284242; active = hit-call score of the fitted dose curve at least 0.9, where 1 is the maximum;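 also: hits reduce neuron count versus DMSO baseline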). The method in brief:
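Measured at DIV 12: fluorescently labelled neurons (Hoechst nuclei, MAP2) in rat primary cortical cultures, counted by high-content imaging. AraC suppressed glia from DIV 5; DMSO served as negative control.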

The AC50 is the midpoint of the concentration-response curve, whichever way the signal moves.

For the compound `CN(C(=O)C(F)(F)C(F)(F)C(F)(F)F)[Si](C)(C)C`, in [1], the call was inactive.

In the case of `O=C(O)C(F)(F)C(F)(F)C(F)(F)OC(F)(C(F)(F)F)C(F)(F)F`, in [1], the compound was called inactive.

In the case of `O=P(O)(O)CCC(F)(F)C(F)(F)C(F)(F)C(F)(F)C(F)(F)C(F)(F)F`, the compound was called inactive in assay [1].

In the case of `C[C@H](N)Cc1ccccc1`, the outcome in assay [2], in [3], in assay [4], in [5], in assay [6] and in assay [7] was inactive. Moreover, the compound was called inactive in assay [8], in assay [9], in assay [10], in [11], in [12] and in assay [13]. Besides, the result in assay [14], in assay [15], in assay [16], in [17], in [18] and in assay [19] was inactive. In addition, the call in [20], in assay [21], in assay [22], in assay [23], in assay [24] and in [25] was inactive. Also, in assay [26], the compound was called inactive. In addition, the AC50 in assay [27] is 43.6 nM (active).
